Screening results deposited in PubChem BioAssay by National Center for Advancing Translational Sciences (NCATS).
In the library only some 3% were active in any assay of this set; here they are far more common.
UbGFP stabilizer: Ubiquitin-GFP Assay; AID 526, 2006; Potency, µM (highest dose often 45.9 µM), for inactives: at the highest dose activation (GFP accumulation), actives largely listed as activators; 67,000 tested, under 10 active; Ubiquitin-GFP reporter cells, proteasome inhibition, GFP fluorescence; response scale: untreated = 0%, 10 µM MG-132 = 100%; active = well fitted activation curve with a large enough effect, not every such curve was filed as active; inconclusive = small, poorly fitted or top-dose-only effect, or another doubt; inactive = no such curve, though single readings can be large or run the other way; also: potency is read from the fitted curve at half-maximal effect
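Proteasome blockade was scored as a rise in GFP-expressing U2OS cells carrying a ubiquitin(G76V)-GFP construct, imaged after 4 hr compound treatment at 37 °C across a 46 uM–2.9 nM series.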
Hsp90 Hop PPI: qHTS Assay for Disrupters of an Hsp90 Co-Chaperone Interaction; Hsp90 C-terminal peptide / TPR2A (Hop) interaction, human; AlphaScreen TPR2A-His6 binding biotin-Hsp90 C-terminal peptide; Potency, µM (highest dose often 57 µM), for the others: top-dose activity change, negative = inhibition; 71,000 tested, 0.44% active; AID 595, 2007; active = well fitted curve in either direction with a large enough effect; inconclusive = small, poorly fitted or top-dose-only effect, or another doubt; also: potency is read from the fitted curve at half-maximal effect; % is scaled to controls: 0 for no effect and ±100 for the full control effect
ERK AVP block: qHTS Assay for Inhibitors of the ERK Signaling Pathway using a Homogeneous Screening Assay. HEK293-V1b, vasopressin-stimulated pERK AlphaScreen. Potency, µM (series often up to 57.5 µM), inactives show at the highest dose activity, negative = inhibition, actives largely listed as inhibitors. 72,000 tested, 0.99% active; also: potency is read from the fitted curve at half-maximal effect; % is scaled to controls: 0 for no effect and ±100 for the full control effect; nearly all actives have a fitted effect of over 55% in size
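qHTS, compounds titrated on V1b-expressing HEK293 cells. Preincubation 30 min at 37C, vasopressin 25 nM for 5 min, lysis 10 min, bead incubation 5 hr at room temperature.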
Tau fil binding: qHTS Assay for Tau Filament Binding. recombinant tau filaments, thioflavin S fluorescence, 15 h; filaments grown with octadecylsulfate alongside compound. Potency, µM (series often up to 57.1 µM), for the others: at the highest dose activity change, negative = inhibition. 71,000 tested, 2% active. AID 596, 2007;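 also: potency is read from the fitted curve at half-maximal effect; % is scaled to controls: 0 for no effect and ±100 for the full control effect; actives lower thioflavin S fluorescence by blocking filaments or displacing dye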
Target sequence (P10636 whole entry, looked up): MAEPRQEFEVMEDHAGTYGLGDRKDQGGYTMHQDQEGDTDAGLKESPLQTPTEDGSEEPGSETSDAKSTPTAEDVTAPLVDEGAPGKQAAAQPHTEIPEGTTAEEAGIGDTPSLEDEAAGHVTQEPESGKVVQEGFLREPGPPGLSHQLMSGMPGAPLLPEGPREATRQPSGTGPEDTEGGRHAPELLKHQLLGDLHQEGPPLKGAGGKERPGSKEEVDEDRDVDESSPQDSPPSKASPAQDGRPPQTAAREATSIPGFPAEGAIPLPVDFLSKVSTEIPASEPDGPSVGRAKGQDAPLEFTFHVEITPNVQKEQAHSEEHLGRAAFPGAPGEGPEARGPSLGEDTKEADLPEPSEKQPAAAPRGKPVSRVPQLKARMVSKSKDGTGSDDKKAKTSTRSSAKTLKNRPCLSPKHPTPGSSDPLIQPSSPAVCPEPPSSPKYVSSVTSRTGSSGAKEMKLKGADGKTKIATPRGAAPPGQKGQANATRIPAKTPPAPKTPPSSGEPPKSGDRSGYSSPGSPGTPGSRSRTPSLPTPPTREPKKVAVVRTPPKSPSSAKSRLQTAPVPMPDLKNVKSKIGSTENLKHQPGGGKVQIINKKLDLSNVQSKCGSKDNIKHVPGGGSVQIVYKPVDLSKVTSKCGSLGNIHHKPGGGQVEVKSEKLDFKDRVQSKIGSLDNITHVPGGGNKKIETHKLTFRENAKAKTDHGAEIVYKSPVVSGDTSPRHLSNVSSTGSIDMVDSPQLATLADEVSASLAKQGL
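Assay mix: 1 uM His-tagged tau, 30 uM sodium octadecylsulfate, thioflavine S dye in HEPES/NaCl/DTT buffer. Compound is added prior to the inducer. Fluorescence after 15 h at 37 C.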
GFP derepression: qHTS Assay for Epigenetic Modulators. mouse C127i GFP locus derepression, cytometry, 30 h. 68,000 tested, 0.09% active. Potency, µM (top dose mostly 46.1 µM), without a hit: at the highest dose GFP derepression (activation); also: % of control where 0% means no effect
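Murine C127i mammary cells carrying a silenced, stably integrated CMV-driven GFP reporter were treated with compound for 30 hours at 37 C. After PBS washes, GFP-positive cells were counted by laser-scanning microplate cytometry.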
HBB splicing: qHTS Assay for Modulators of Hemoglobin Beta Chain Splicing. HBB splicing reporter cell assay, activation; EGFP reporter with mutant IVS2-654 intron; response scale: normalised to 500 nM splice-correcting PNA. Potency, µM (highest dose often 46.1 µM), without a hit: at the top dose activation, usual class: activators. 65,000 tested, 0.06% active. AID 925, 2007; also: potency is read from the fitted curve at half-maximal effect; 0% is about no effect
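HeLa cells stably expressing EGFP interrupted by mutant beta-globin intron 2 (IVS2-654), 500/well in 2% FCS. Treated with compound for 2 days at 37C. Splicing correction scored as total well GFP intensity (488 nm excitation, 500-520 nm emission); 500 nM antisense PNA served as control.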
An asterisk follows results filed as active; i = inactive; ? = inconclusive; nt = not tested or not shown; ! = a repeat was not active; [ ] = another dose, or the depositor's remark. Unless noted, calls follow the shape of the dose curve; as a rule, active = well fitted curve in the direction sought with a large enough effect; inconclusive = small, poorly fitted or top-dose-only effect, or another doubt; inactive = no such curve, though single readings can be large; an effect the other way counts as inactive or inconclusive.

SMILES	UbGFP stabilizer	Hsp90 Hop PPI	ERK AVP block	Tau fil binding	GFP derepression	HBB splicing
N[C@H](C(=O)O)[C@H](N)C(=O)O	-5%[9.17 µM]	?	1%[11.5 µM]	-9%[11.4 µM]	-1%[9.22 µM]	3%[9.22 µM]
O=C(Nc1ccc2c(c1)OCO2)C1(S(=O)(=O)c2ccc(Cl)cc2)CC1	-1%	-7%	19%	16µM*	0%	0%
O=c1cc(-c2ccccc2)oc2cc(O)cc(O)c12	3%[20.5 µM]	-6%[26 µM]	?	-19%[25.6 µM]	-1%[20.6 µM]	0%[20.6 µM]
C=C(C)C1CC=C(C)C(OC(C)=O)C1 (stereo unspecified)	nt	-3%	8%	8%	nt	1%
COc1ccc(C2=C(N)c3ccccc3C2=O)cc1	?	-16%	6%	?	0%	0%[9.22 µM]
CN(C)CCCn1cnc2cc(Cl)c(Cl)cc21	0%[9.17 µM]	0%[11 µM]	-1%[11.5 µM]	-1%[11.4 µM]	14%[9.22 µM]	1%[9.22 µM]
Fc1ccc(CNc2nc(-c3ccco3)cc(C(F)(F)F)n2)cc1	-15%	?	11%	?	2%	1%
O[C@@H](COc1cccc2ccccc12)CN1CCOCC1	-7%[9.17 µM]	-2%[11 µM]	-8%[11.5 µM]	15%[11.4 µM]	2%[9.22 µM]	0%[9.22 µM]
CCOC(=O)N1CCN(C(=O)C(C)(C)Oc2ccc(Cl)cc2)CC1	12%	1%	-3%	0%	-2%	1%
c1ccc2c(c1)Cc1cc3ccccc3nc1-2	nt	14%	13µM*	?	nt	9%
Cc1cc(Cl)ccc1OC(C)C(=O)Nc1ccccc1N1CCOCC1 (stereo unspecified)	2%	22%	17%	?	-2%	0%[57.5 µM]
CCOC(=O)c1cccc(NC(=O)CSc2nc3cccnc3n2C)c1	2%	-5%	25µM*	-6%	0%	0%
Cc1ccc(S(=O)(=O)OCC(=O)O)cc1	-3%[9.17 µM]	0%[11 µM]	-1%[11.5 µM]	-2%[11.4 µM]	0%[9.22 µM]	2%[9.22 µM]
N#Cc1c(/N=C/c2ccco2)sc2c1CCCCC2	-4%	-27%	?	16µM*	0%	-1%[57.5 µM]
COc1cc2c(cc1OC)-c1c(OC)c(OC)cc3ccnc(c13)C2=O	5%	?	-25%	32µM*	-2%[9.22 µM]	nt
COc1cccc2c1C(=O)c1c(O)c3c(c(O)c1C2=O)C[C@](O)(C(=O)CO)C[C@H]3O[C@@H]1C[C@H](N)[C@H](O)[C@H](C)O1	9%[20.5 µM]	-10%[26 µM]	-16%[25.7 µM]	5µM*	2%[20.6 µM]	-1%[20.6 µM]
CCCCCCCCCCCCCCCCCCNC(=O)OC[C@@H](COP(=O)([O-])OCC[n+]1ccsc1)OC	-7%	-3%	15%	-2%	-1%	1%
COc1cccc(Cn2c(=O)c(C)nc3cnc(N4CCNCC4)nc32)c1	15%	-5%	11%	0%	-3%[9.22 µM]	4%
COc1ccc(NC(=O)c2c(OC)cccc2OC)c(OC)c1	-3%	?	-11%	16µM*	8%	1%
Cc1ccc2nc3c(cc(C(=O)NCc4ccccc4)c(=N)n3CCCn3ccnc3)c(=O)n2c1	-2%	?	8%	0.5µM*	0%	0%
Cn1c(=O)c(C(=O)CN2CCCc3ccccc32)c(N)n(Cc2ccccc2)c1=O	-3%	?	8%	25µM*	1%	0%[57.5 µM]
C[C@H]1CC[C@@H]2[C@@H](C)[C@H]3[C@H](C[C@H]4[C@@H]5CC=C6C[C@@H](O[C@]7(O[C@H]8O[C@@H](C)[C@@H](O)[C@@H](O)[C@@H]8O)C[C@@H](O[C@@H]8O[C@H](CO)[C@@H](O)[C@H](O)[C@@H]8O)[C@@H](O)[C@H](CO)O7)CC[C@]6(C)[C@H]5CC[C@@]34C)N2C1	-12%[20.5 µM]	-5%[26 µM]	32%[25.7 µM]	62%[25.6 µM]	1%[20.6 µM]	-1%[20.6 µM]
CCOC(=O)CS(=O)(=O)c1nc(-c2ccccc2)cc(C(F)(F)F)n1	-9%	-2%	?	20µM*	-3%	-1%
Cc1c2cc[n+](CCN3CCCCC3)cc2c(C)c2c1[nH]c1ccc(O)cc12	-11%[9.17 µM]	-11%[11 µM]	-2%[11.5 µM]	4µM*	2%[9.22 µM]	2%[9.22 µM]
COc1cccc(Cn2c(=O)c(-c3cc(F)cc(F)c3)nc3cnc(N4CCNCC4)nc32)c1	-5%	16%	?	4µM*	-3%[9.22 µM]	-2%
SMILES	UbGFP stabilizer	Hsp90 Hop PPI	ERK AVP block	Tau fil binding	GFP derepression	HBB splicing
CCn1c2ccccc2c2nnc(SCc3ccc(C(=O)OC)o3)nc21	3%	?	-9%	32µM*	0%	-1%
O=C(CSc1nc2ccccc2o1)c1cc2ccccc2oc1=O	0%	-20%	?	25µM*	0%	-1%
CCCOC(=O)c1ccc(Oc2cn[nH]c2-c2ccc(OC)cc2O)cc1	-7%	7%	-22%	13µM*	13%	0%
CC(C)OCCCn1c(-c2ccco2)nc2nc3ccccc3nc21	4%	3%	-26%	16µM*	2%	1%[57.5 µM]
CCOC(=O)N1CCC(NC(=O)c2cc3c(C)nc4ccccc4c3o2)CC1	0%	-1%	25µM*	21%	-3%	1%
Cc1ccc(-c2noc(CN(C(=O)CCCCCN3C(=O)c4ccccc4C3=O)C(C)C)n2)cc1	-3%	6%	40%	?	-3%	-2%
Nc1c(C(=O)c2ccc(Br)s2)oc2ccccc12	-2%	20%	-1%	13µM*	4%	0%
COc1ccc2c(c1)Sc1ccccc1N2CCN(C)C	3%	?	?	16µM*	0%	nt
CCc1ccc2c(c1)[C@]1(C(=O)N2)[C@@H]2C(=O)N(Cc3ccccc3)C(=O)[C@@H]2[C@@H]2CCCN21	-7%	-10%	-7%	20µM*	-2%	-2%[1.84 µM]
C=CCn1c(/N=C/c2ccc(N(C)C)cc2)nc2ccccc21	8%	-8%	6%	-1%	-1%	1%
Nc1cccc2c(N)cccc12	nt	-3%	-7%	32µM*	nt	-1%
Cc1ccc(C[C@H](Cc2nc3ccccc3[nH]2)c2nc3ccccc3[nH]2)cc1	-1%	0%	nt	124%	0%[9.22 µM]	nt
C[C@@H]1OC(OC2CC[C@@]3(C)C(CC[C@@]4(C)C3CC=C3C5CC(C)(C)CC[C@]5(C(=O)OC5OCC(O)[C@@H](O)[C@@H]5OC5O[C@@H](C)[C@H](O[C@H]6OC(CO)C(O)C(O)C6O)C(O)C5O)C(O)C[C@@]34C)C2(C)C)C(O)C(O)[C@H]1OC1OCC(O)C(O)[C@H]1O (stereo partly specified)	nt	nt	13µM*	nt	nt	nt
O=C(O)c1cc(N=Nc2ccc([N+](=O)[O-])cc2)ccc1O	20%[9.17 µM]	-28%[11 µM]	-9%[11.5 µM]	32µM*!	2%[9.22 µM]	2%[9.22 µM]
CC[C@H](NC(C)C)[C@H](O)c1ccc(O)c2[nH]c(=O)ccc12	5%	0%	-21%	32µM*	-1%	nt
O=c1c2ccccc2oc2nc(-c3ccco3)n(Cc3ccccc3)c(=O)c12	11%	0%	-4%	20µM*	10%	1%
